Data from PubChem BioAssay.
Some of the results follow. Unmarked numbers belong to inactive results. Activity calls are given as the source filed them.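 The calls were made as follows, unless noted: active = mean inhibition above about 50% in the one-dose retest (limit read from the data); inactive = the rest.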

test system: not listed separately; test: lowers stimulated NF-kB luciferase signal in Jurkat – cell-based, luminescence, single concentration, T-cell NF-kB inhibitor project, confirmation (AID 435020;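 active = inhibition reaching about 45% at 4 µM in either replicate, limit read from the data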;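 also: plate controls were PMA/ionomycin stimulated DMSO wells for no effect and unstimulated DMSO wells for full effect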); settings: PMA/ionomycin-induced, 16 h, at 4 µM, active compounds read high

| SMILES | inhibition [%] |
| --- | --- |
| C=CCn1c(SCc2c(C)noc2C)nc2sc3c(c2c1=O)CCC(C)C3 (centres undefined) | 27.9 |
| O=c1cc(-c2ccccc2)[nH]c2cc(F)ccc12 | 46 |
| O=C(CCNC(=O)c1ccc(Br)cc1)Nc1cccc(S(=O)(=O)N2CCCCC2)c1 | 0.65 |
| CCOc1ccc2[nH]c3nc(SCC(=O)NC4CCCC4)nnc3c2c1 | 14.2 |

target: Sentrin-specific protease 8 (Homo sapiens) (UniProt Q96LD8); test: human SENP8 peptidase blockers, hit retest – biochemical, luminescence, single concentration, confirmation (AID 488912;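 active = mean inhibition across replicates above about 50%, limit read from the data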); settings: Recombinant SENP8, Z-RLRGG-aminoluciferin luminescence, 60 min; at 12.5 µM; active compounds read high
Sequence (Q96LD8 whole entry, looked up): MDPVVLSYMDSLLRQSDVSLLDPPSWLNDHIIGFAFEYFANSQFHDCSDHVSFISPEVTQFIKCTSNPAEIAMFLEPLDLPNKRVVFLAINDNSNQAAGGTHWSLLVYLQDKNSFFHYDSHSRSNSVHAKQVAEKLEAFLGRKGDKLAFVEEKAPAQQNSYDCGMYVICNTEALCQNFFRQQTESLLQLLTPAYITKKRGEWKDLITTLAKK

| SMILES | inhibition |
| --- | --- |
| O=C(Oc1ccc(-c2nc(-c3ccccn3)no2)cc1)c1ccccc1 | 4.5% |
| COc1cc(SC)ccc1C(=O)Nc1nc(C)cs1 | 89.6% (active) |
| COc1ccc(-c2nc(-c3ccccc3)no2)c(OC)c1 | 97.4% (active) |
| Cc1ccc(-c2nc3ccccc3[nH]2)cc1N | 91.6% (active) |
| CC(=O)c1sc(NC(=O)c2ccc(C)cc2)nc1C | -24.9% |
| COc1ccc(C(=O)Nc2ccccc2C(=O)N/N=C/c2ccc(O)c(OC)c2)cc1 | 97.3% (active) |
| COc1cc(SC)ccc1C(=O)Nc1cc(C)ccn1 | 39.8% |
| Cn1c(-c2ccco2)nc2cc3ccccc3cc21 | 3.5% |
| Clc1ccc(-c2cc(-c3ccccn3)on2)c(Cl)c1 | 94.7% (active) |
| Cc1ccc(-c2cn3cc(C)ccc3n2)cc1 | 54.3% (active) |
| COc1ccc(-c2cn3ccc(C)cc3n2)cc1 | -5.4% |

target: Sentrin-specific protease 6 (Homo sapiens) (UniProt Q9GZR1); test: inhibition of human SENP6 catalytic domain – biochemical, luminescence, single concentration, confirmation (AID 488915); settings: recombinant SENP6, Z-RLRGG-aminoluciferin luminescence; at 12.5 µM; active compounds read high
Sequence (Q9GZR1 628-1112 limits assumed): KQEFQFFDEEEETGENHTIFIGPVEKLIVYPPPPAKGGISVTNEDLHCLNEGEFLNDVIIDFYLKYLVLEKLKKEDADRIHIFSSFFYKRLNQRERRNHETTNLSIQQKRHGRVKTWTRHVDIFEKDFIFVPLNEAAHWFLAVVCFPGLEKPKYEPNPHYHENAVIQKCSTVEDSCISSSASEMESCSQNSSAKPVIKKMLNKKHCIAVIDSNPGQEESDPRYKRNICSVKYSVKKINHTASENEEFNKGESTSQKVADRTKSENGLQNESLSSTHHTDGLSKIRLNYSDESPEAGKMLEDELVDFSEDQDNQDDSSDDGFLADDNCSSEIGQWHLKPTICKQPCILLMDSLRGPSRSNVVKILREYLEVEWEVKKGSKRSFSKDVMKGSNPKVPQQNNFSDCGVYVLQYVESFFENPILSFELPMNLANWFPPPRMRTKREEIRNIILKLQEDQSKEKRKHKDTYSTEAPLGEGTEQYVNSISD

| SMILES | inhibition |
| --- | --- |
| O=C(Oc1ccc(-c2nc(-c3ccccn3)no2)cc1)c1ccccc1 | 23.1% |
| COc1cc(SC)ccc1C(=O)Nc1nc(C)cs1 | 98.7% (active) |
| COc1ccc(-c2nc(-c3ccccc3)no2)c(OC)c1 | 100% (active) |
| Cc1ccc(-c2nc3ccccc3[nH]2)cc1N | 92% (active) |
| CC(=O)c1sc(NC(=O)c2ccc(C)cc2)nc1C | -17.1% |
| COc1ccc(C(=O)Nc2ccccc2C(=O)N/N=C/c2ccc(O)c(OC)c2)cc1 | 98.5% (active) |
| COc1cc(SC)ccc1C(=O)Nc1cc(C)ccn1 | 40.9% |
| Cn1c(-c2ccco2)nc2cc3ccccc3cc21 | 99.6% (active) |
| Clc1ccc(-c2cc(-c3ccccn3)on2)c(Cl)c1 | 95.8% (active) |
| Cc1ccc(-c2cn3cc(C)ccc3n2)cc1 | 91.7% (active) |
| COc1ccc(-c2cn3ccc(C)cc3n2)cc1 | 88.1% (active) |

target: Sentrin-specific protease 7 (Homo sapiens) (UniProt Q9BQF6); test: human SENP7 peptidase blockers, hit retest – biochemical, luminescence, single concentration, confirmation (AID 488917); settings: recombinant SENP7, Z-RLRGG-aminoluciferin luminescence, 40 min; at 12.5 µM; active compounds read high
Sequence (Q9BQF6 706-1050 limits assumed): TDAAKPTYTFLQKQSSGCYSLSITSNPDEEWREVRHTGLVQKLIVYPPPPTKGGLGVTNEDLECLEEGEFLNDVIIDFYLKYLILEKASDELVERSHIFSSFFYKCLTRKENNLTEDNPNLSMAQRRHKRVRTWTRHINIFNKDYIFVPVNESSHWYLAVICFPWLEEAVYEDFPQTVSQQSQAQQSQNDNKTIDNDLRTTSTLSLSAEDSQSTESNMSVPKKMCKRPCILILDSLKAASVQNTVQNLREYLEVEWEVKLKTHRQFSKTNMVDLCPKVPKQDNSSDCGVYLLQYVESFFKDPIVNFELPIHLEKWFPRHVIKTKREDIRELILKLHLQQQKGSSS

| SMILES | inhibition |
| --- | --- |
| O=C(Oc1ccc(-c2nc(-c3ccccn3)no2)cc1)c1ccccc1 | 2.6% |
| COc1cc(SC)ccc1C(=O)Nc1nc(C)cs1 | 100% (active) |
| COc1ccc(-c2nc(-c3ccccc3)no2)c(OC)c1 | 103% (active) |
| Cc1ccc(-c2nc3ccccc3[nH]2)cc1N | 102% (active) |
| CC(=O)c1sc(NC(=O)c2ccc(C)cc2)nc1C | 3.1% |
| COc1ccc(C(=O)Nc2ccccc2C(=O)N/N=C/c2ccc(O)c(OC)c2)cc1 | 102% (active) |
| COc1cc(SC)ccc1C(=O)Nc1cc(C)ccn1 | 78.8% (active) |
| Cn1c(-c2ccco2)nc2cc3ccccc3cc21 | 103% (active) |
| Clc1ccc(-c2cc(-c3ccccn3)on2)c(Cl)c1 | 102% (active) |
| Cc1ccc(-c2cn3cc(C)ccc3n2)cc1 | 101% (active) |
| COc1ccc(-c2cn3ccc(C)cc3n2)cc1 | 99.5% (active) |

target: Caspase-3 (Homo sapiens) (UniProt P42574); test: human caspase-3 activity blockade, out-of-family – biochemical, single concentration, selectivity assay for SENP inhibitor project, confirmation (AID 488918;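 active = mean inhibition above about 50%, limit read from the data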;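 also: plate controls were enzyme with DMSO for no effect and wells without caspase-3 for full effect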); settings: purified caspase-3, Z-DEVD-aminoluciferin luminescence, 60 min; at 12.5 µM; active compounds read high
Sequence (P42574 28-227 limits assumed): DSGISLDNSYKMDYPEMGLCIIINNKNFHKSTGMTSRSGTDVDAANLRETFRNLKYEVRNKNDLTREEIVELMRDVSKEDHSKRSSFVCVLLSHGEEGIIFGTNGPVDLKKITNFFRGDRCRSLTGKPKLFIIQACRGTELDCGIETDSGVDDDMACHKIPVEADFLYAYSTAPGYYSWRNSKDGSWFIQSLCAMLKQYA

| SMILES | inhibition |
| --- | --- |
| O=C(Oc1ccc(-c2nc(-c3ccccn3)no2)cc1)c1ccccc1 | 14.5% |
| COc1cc(SC)ccc1C(=O)Nc1nc(C)cs1 | 95.3% (active) |
| COc1ccc(-c2nc(-c3ccccc3)no2)c(OC)c1 | 98.1% (active) |
| Cc1ccc(-c2nc3ccccc3[nH]2)cc1N | 96.7% (active) |
| CC(=O)c1sc(NC(=O)c2ccc(C)cc2)nc1C | 6% |
| COc1ccc(C(=O)Nc2ccccc2C(=O)N/N=C/c2ccc(O)c(OC)c2)cc1 | 98.4% (active) |
| COc1cc(SC)ccc1C(=O)Nc1cc(C)ccn1 | 43.8% |
| Cn1c(-c2ccco2)nc2cc3ccccc3cc21 | 98.1% (active) |
| Clc1ccc(-c2cc(-c3ccccn3)on2)c(Cl)c1 | 94.9% (active) |
| Cc1ccc(-c2cn3cc(C)ccc3n2)cc1 | 95% (active) |
| COc1ccc(-c2cn3ccc(C)cc3n2)cc1 | 95.2% (active) |

test system: not listed separately; test: Ultra-Glo luciferase signal interference – biochemical, single concentration, SENP8 reaction pre-completed, artefact control for SENP inhibitor project, confirmation (AID 488919;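 active = mean inhibition above about 50% when retested at one dose, limit read from the data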;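 also: plate controls were DMSO wells with completed reaction for no effect and substrate without enzyme for full effect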); settings: Pre-incubated SENP8/Z-RLRGG-aminoluciferin, luciferase luminescence interference; at 12.5 µM; active compounds read high

| SMILES | inhibition |
| --- | --- |
| O=C(Oc1ccc(-c2nc(-c3ccccn3)no2)cc1)c1ccccc1 | 2.6% |
| COc1cc(SC)ccc1C(=O)Nc1nc(C)cs1 | 46.2% |
| COc1ccc(-c2nc(-c3ccccc3)no2)c(OC)c1 | 98.1% (active) |
| Cc1ccc(-c2nc3ccccc3[nH]2)cc1N | 92.3% (active) |
| CC(=O)c1sc(NC(=O)c2ccc(C)cc2)nc1C | -5.6% |
| COc1ccc(C(=O)Nc2ccccc2C(=O)N/N=C/c2ccc(O)c(OC)c2)cc1 | 83.7% (active) |
| COc1cc(SC)ccc1C(=O)Nc1cc(C)ccn1 | 51% (active) |
| Cn1c(-c2ccco2)nc2cc3ccccc3cc21 | 98.1% (active) |
| Clc1ccc(-c2cc(-c3ccccn3)on2)c(Cl)c1 | 32.9% |
| Cc1ccc(-c2cn3cc(C)ccc3n2)cc1 | 39.4% |
| COc1ccc(-c2cn3ccc(C)cc3n2)cc1 | 91.2% (active) |
